The record followed here is PubChem BioAssay (NCI).

Each structure is given as a SMILES string. About 83,000 compounds went through this panel and 20% of them were active in at least one assay; those are over-represented in the sample as a whole.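 Results are percent growth after 48 hours of single-concentration exposure. 100 means growth as in untreated cells, lower positive values show inhibition; negative values down to -100 show cell death.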 A number with no mark means an inactive call. Active and inactive are the calls of the source. How the source made its calls: active means growth percent below 10; inactive means the rest.

Some test systems named below: DU-145 prostate; K-562 leukemia; MALME-3M melanoma; MDA-MB-231 breast; RXF 393 renal; SF-268 CNS; SF-295 CNS; SF-539 CNS; UACC-257 melanoma; M14 melanoma; HCT-15 colon; HT29 colon; SNB-75 CNS; SNB-19 CNS; U251 CNS; PC-3 prostate; SK-MEL-5 melanoma; UACC-62 melanoma; LOX IMVI melanoma; SK-MEL-28 melanoma.
Assay in all cases: NCI-60 one-dose screen, 48 h (100 = growth as untreated, 0 = no growth, -100 = all killed)
What all share (settings): 10 µM unless noted

`O=C(/C=C/c1cn(-c2ccccc2)nc1-c1cccc(Nc2ccnc3cc(Cl)ccc23)c1)c1ccc2c(c1)OCO2`: the growth in the assay with DU-145 prostate is 76.8%; in the assay with K-562 leukemia, 66.8%; in the assay with MALME-3M melanoma it was 38%; with MDA-MB-231 breast, 72.7%; with RXF 393 renal, 95.2%; in the assay on SF-268 CNS, 89.7%. The growth in the assay with SF-295 CNS is 115%; in the assay on SF-539 CNS it was 95.7%; in the assay with UACC-257 melanoma, 95%; with M14 melanoma, 111%; in the assay with HCT-15 colon, 91.9%; with HT29 colon, 114%. Further, the growth in the assay on SNB-75 CNS is 101%; with SNB-19 CNS, 104%; with U251 CNS, 89.1%; in the assay on PC-3 prostate, 96.6%; in the assay on SK-MEL-5 melanoma, 85.3%; in the assay with UACC-62 melanoma it was 104%. In addition, the growth was 94.1% in the assay with LOX IMVI melanoma and 82.7% in the assay with SK-MEL-28 melanoma.
On to `Cc1cc(C)c([O-])c(CN(C)CCN(C)Cc2cc(C)cc(C)c2[O-])c1.O=C([O-])c1cccc(C(=O)[O-])n1.[Ti+4]`, for which the growth in the assay on DU-145 prostate was 33.8%; with K-562 leukemia it was -1.84% (active); in the assay with MALME-3M melanoma, -45.7% (active); in the assay on MDA-MB-231 breast, 44.6%; in the assay with RXF 393 renal, -43.5% (active); in the assay on SF-268 CNS, 23.9%. The growth in the assay with SF-295 CNS is 12.8%; in the assay on SF-539 CNS it was 7.18% (active); with UACC-257 melanoma it was 19.8%; with M14 melanoma, -49.8% (active); in the assay with HCT-15 colon, 36.4%; with HT29 colon, -32.8% (active). For the same molecule, the growth was -12.1% (active) with SNB-75 CNS; 26.6% in the assay on SNB-19 CNS; 9.4% (active) in the assay on U251 CNS; -0.468% (active) with PC-3 prostate; 9.84% (active) in the assay with SK-MEL-5 melanoma; 25.8% in the assay on UACC-62 melanoma. The growth is -58.1% (active) in the assay on LOX IMVI melanoma and -27.2% (active) in the assay with SK-MEL-28 melanoma.
On to `COc1ccc(C2CC(c3ccc(Nc4ccnc5cc(Cl)ccc45)cc3)=NN2c2ccccc2)cc1` (centres undefined), for which the growth in the assay on DU-145 prostate is 105%; in the assay on K-562 leukemia it was 67.9%; in the assay with MALME-3M melanoma it was 94.4%; with MDA-MB-231 breast, 103%; in the assay with RXF 393 renal it was 109%; with SF-268 CNS, 108%. Besides, the growth in the assay on SF-295 CNS was 107%; with SF-539 CNS, 88.2%; in the assay with UACC-257 melanoma it was 97.4%; in the assay on M14 melanoma, 99.6%; in the assay with HCT-15 colon, 87.2%; in the assay on HT29 colon, 52%. The growth in the assay on SNB-75 CNS is 104%; with SNB-19 CNS, 109%; in the assay on U251 CNS, 81.9%; in the assay on PC-3 prostate it was 78%; in the assay on SK-MEL-5 melanoma, 79.9%; in the assay on UACC-62 melanoma, 95%. Further, the growth in the assay with LOX IMVI melanoma was 100%; in the assay with SK-MEL-28 melanoma, 97.3%.
With `Fc1ccc(-c2ccnc3nc(-c4ccncc4)nn23)cc1`, the growth in the assay on DU-145 prostate was 101%; in the assay with K-562 leukemia, 98.1%; in the assay with MALME-3M melanoma it was 114%; in the assay with MDA-MB-231 breast, 113%; in the assay with RXF 393 renal, 105%; in the assay on SF-268 CNS, 97.1%. Besides, the growth in the assay with SF-295 CNS is 111%; in the assay on SF-539 CNS it was 101%; in the assay with UACC-257 melanoma, 111%; with M14 melanoma, 107%; with HCT-15 colon, 103%; in the assay with HT29 colon, 97.3%. Further, the growth with SNB-75 CNS was 90.1%; with SNB-19 CNS, 112%; in the assay with U251 CNS, 104%; with PC-3 prostate it was 97.2%; in the assay on SK-MEL-5 melanoma it was 106%; in the assay on UACC-62 melanoma, 116%. The growth in the assay with LOX IMVI melanoma was 100%; with SK-MEL-28 melanoma it was 111%.
For the molecule `CCOc1ccc([C@@H]2[C@@H](Oc3ccccc3)C(=O)N2c2cc(OC)c(OC)c(OC)c2)cc1`, the growth in the assay with DU-145 prostate was 12.5%; in the assay on K-562 leukemia, 6.3% (active); with MALME-3M melanoma, 71.8%; in the assay on MDA-MB-231 breast it was 10.1%; with RXF 393 renal, 14.1%; with SF-268 CNS, 33.9%. In addition, the growth is 13.1% in the assay on SF-295 CNS; -12.9% (active) in the assay on SF-539 CNS; 73.7% in the assay with UACC-257 melanoma; 4.74% (active) in the assay on M14 melanoma; 10.8% in the assay with HCT-15 colon; 5.82% (active) in the assay with HT29 colon. The growth is 65.6% with SNB-75 CNS; 35.4% in the assay with SNB-19 CNS; 21.7% in the assay with U251 CNS; 25.6% in the assay on PC-3 prostate; -18.7% (active) in the assay on SK-MEL-5 melanoma; 26% in the assay with UACC-62 melanoma. The results for the growth with LOX IMVI melanoma and in the assay with SK-MEL-28 melanoma were 26.7% and 64.8%, respectively.
Take `COc1ccc([C@@H]2[C@@H](Cl)C(=O)N2c2cc(OC)c(OC)c(OC)c2)cc1C`: the growth in the assay on DU-145 prostate is 12.9%; in the assay with K-562 leukemia, 9.59% (active); with MALME-3M melanoma, 76%; with MDA-MB-231 breast, 18.3%; in the assay with RXF 393 renal, 19.8%; in the assay on SF-268 CNS it was 30.2%. The growth in the assay with SF-295 CNS is 15.7%; in the assay on SF-539 CNS, 3.27% (active); in the assay with UACC-257 melanoma, 80.7%; in the assay on M14 melanoma it was 11.7%; with HCT-15 colon, 15.8%; with HT29 colon it was 11.1%. For the same molecule, the growth in the assay with SNB-75 CNS is 75.6%; with SNB-19 CNS, 33.6%; with U251 CNS, 12.9%; in the assay on PC-3 prostate, 28.9%; with SK-MEL-5 melanoma it was -13.8% (active); in the assay with UACC-62 melanoma, 35.3%. For the same molecule, the growth with LOX IMVI melanoma was 24.4%; with SK-MEL-28 melanoma, 70.7%.
For `O=[N+]([O-])c1cc(F)c2cccnc2c1O`, the growth in the assay on DU-145 prostate is 121%; in the assay with K-562 leukemia, 109%; in the assay with MALME-3M melanoma, 103%; in the assay with MDA-MB-231 breast, 99.5%; in the assay with RXF 393 renal, 148%; in the assay on SF-268 CNS it was 106%. Besides, the growth in the assay on SF-295 CNS was 110%; with SF-539 CNS it was 91%; with UACC-257 melanoma it was 115%; in the assay on M14 melanoma, 88.5%; in the assay on HCT-15 colon, 92.1%; with HT29 colon, 111%. The growth was 86% in the assay on SNB-75 CNS; 93% with SNB-19 CNS; 91.9% with U251 CNS; 96.6% in the assay on PC-3 prostate; 90.2% with SK-MEL-5 melanoma; 92.9% in the assay with UACC-62 melanoma. Moreover, the growth in the assay on LOX IMVI melanoma was 84.7%; in the assay with SK-MEL-28 melanoma, 135%.
Take `CC(=O)OC1Oc2cc(C)c(C)cc2-c2oc(=O)c(-c3cc4ccccc4oc3=O)cc21` (centres undefined): the growth in the assay with DU-145 prostate is 89.7%; with K-562 leukemia, 106%; with MALME-3M melanoma, 107%; in the assay on MDA-MB-231 breast, 92.4%; in the assay with RXF 393 renal it was -1.16% (active); in the assay on SF-268 CNS it was 61.3%. Besides, the growth with SF-295 CNS is 76%; in the assay on SF-539 CNS, 88.4%; in the assay with UACC-257 melanoma, 117%; in the assay on M14 melanoma it was 96.3%; in the assay with HCT-15 colon it was 117%; with HT29 colon, 110%. Also, the growth with SNB-75 CNS is 92.5%; with SNB-19 CNS, 116%; in the assay on U251 CNS, 66.6%; in the assay on PC-3 prostate, 91.9%; in the assay on UACC-62 melanoma, 102%; in the assay with LOX IMVI melanoma, 84.7%. Besides, in the assay with SK-MEL-28 melanoma, the growth was 152%.
